Laboratory results taken from publication PMC8384837, “Expanding the binding specificity for RNA recognition by a PUF domain”.
Numbering of substitutions follows the chain as printed.

Key:
Test in all cases: yeast three-hybrid, YBZ-1, SC-Leu-His + 0.5 mM 3-AT, 4 days
Conditions in all cases: tags: N-Gal4 AD-HA kept; label: inside an RPR1-promoter hybrid RNA with tandem MS2 sites; ssRNA
PUM1 PUF domain R7-RSG = PUM1 PUF domain R7-RSG (Homo sapiens, UniProt Q14671 828-1176, S1079R;N1080S;E1083G)
In short: (§1)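 The interaction score is the logarithmic change in variant frequency from input to selection. It uses log2, with a pseudocount of 1 for absent variants, and frequencies came from PCR-amplified, Illumina-sequenced repeat regions. The libraries were Pumilio-1 PUF domains randomized at the three base-contacting residues per repeat, co-expressed with matching RNA elements in strain YBZ-1 (LexA–MS2 coat fusion, HIS3 reporter). Plating lasted four days on SC-Leu (input) or SC-Leu-His + 0.5 mM 3-AT (selection).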

PUM1 PUF domain R8-LYG = PUM1 PUF domain R8-LYG (Homo sapiens, UniProt Q14671 828-1176, N1122L;Q1126G)
In short: as §1

PUM1 PUF domain R2-QWW = PUM1 PUF domain R2-QWW (Homo sapiens, UniProt Q14671 828-1176, N899Q;Y900W;Q903W)
In short: as §1

PUM1 PUF domain R5-GFY = PUM1 PUF domain R5-GFY (Homo sapiens, UniProt Q14671 828-1176, C1007G;R1008F;Q1011Y)
In short: as §1

PUM1 PUF domain R1-RIT = PUM1 PUF domain R1-RIT (Homo sapiens, UniProt Q14671 828-1176, S863R;R864I;Q867T)
In short: as §1

PUM1 PUF domain R4-QRG = PUM1 PUF domain R4-QRG (Homo sapiens, UniProt Q14671 828-1176, N971Q;H972R;Q975G)
In short: as §1

PUM1 PUF domain R6-FYC = target: T1, PUM1 PUF domain R6-FYC (Homo sapiens, UniProt Q14671 828-1176, N1043F;Q1047C)
T1 sequence: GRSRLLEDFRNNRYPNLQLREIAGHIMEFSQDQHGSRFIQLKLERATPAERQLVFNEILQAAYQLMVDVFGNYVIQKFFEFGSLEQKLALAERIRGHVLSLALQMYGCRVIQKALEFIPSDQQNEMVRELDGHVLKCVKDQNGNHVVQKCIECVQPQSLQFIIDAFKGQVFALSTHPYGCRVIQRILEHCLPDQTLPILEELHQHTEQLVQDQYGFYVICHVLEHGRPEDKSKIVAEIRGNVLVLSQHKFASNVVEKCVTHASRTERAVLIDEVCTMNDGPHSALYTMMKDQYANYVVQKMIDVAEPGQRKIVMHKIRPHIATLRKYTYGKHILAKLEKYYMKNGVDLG
In short: as §1

PUM1 PUF domain R6-TFR = target: T2, PUM1 PUF domain R6-TFR (Homo sapiens, UniProt Q14671 828-1176, N1043T;Y1044F;Q1047R)
T2 sequence: T1 sequence with F216T, Y217F, C220R
In short: as §1

PUM1 PUF domain R5-RCI = PUM1 PUF domain R5-RCI (Homo sapiens, UniProt Q14671 828-1176, C1007R;R1008C;Q1011I)
In short: as §1

PUM1 PUF domain R3-RNP = PUM1 PUF domain R3-RNP (Homo sapiens, UniProt Q14671 828-1176, C935R;R936N;Q939P)
In short: as §1

For “GGCUAGAACUAGUGGAUCCCCCGGCGCCCGGCGGCUCGAGCCCGGGUAAGUUUAAAUAGUCUGCAUGCCGCCGGGCGCCAUGCCUGCAGGUCGACUCUAGAAAACAUG”, the binding signal (PUM1 PUF domain R7-RSG) was 2.86 log2 enrichment (interaction score).
In the case of “GGCUAGAACUAGUGGAUCCCCCGGCGCCCGGCGGCUCGAGCCCGGGUAAGCGUAAAUAGUCUGCAUGCCGCCGGGCGCCAUGCCUGCAGGUCGACUCUAGAAAACAUG”, the binding signal (PUM1 PUF domain R8-LYG) was 2.57 log2 enrichment (interaction score).
For “GGCUAGAACUAGUGGAUCCCCCGGCGCCCGGCGGCUCGAGCCCGGGUAAGUGUAAAGAGUCUGCAUGCCGCCGGGCGCCAUGCCUGCAGGUCGACUCUAGAAAACAUG”, the binding signal (PUM1 PUF domain R2-QWW) was 5.58 log2 enrichment (interaction score).
“GGCUAGAACUAGUGGAUCCCCCGGCGCCCGGCGGCUCGAGCCCGGGUAAGUGUUAAUAGUCUGCAUGCCGCCGGGCGCCAUGCCUGCAGGUCGACUCUAGAAAACAUG” was tested, and the binding signal (PUM1 PUF domain R5-GFY) was 2.65 log2 enrichment (interaction score).
In the case of “GGCUAGAACUAGUGGAUCCCCCGGCGCCCGGCGGCUCGAGCCCGGGUAAGUCUAAAUAGUCUGCAUGCCGCCGGGCGCCAUGCCUGCAGGUCGACUCUAGAAAACAUG”, the binding signal (PUM1 PUF domain R7-RSG) was 0.33 log2 enrichment (interaction score).
With “GGCUAGAACUAGUGGAUCCCCCGGCGCCCGGCGGCUCGAGCCCGGGUAAGUGUAAAUCGUCUGCAUGCCGCCGGGCGCCAUGCCUGCAGGUCGACUCUAGAAAACAUG” the binding signal (PUM1 PUF domain R1-RIT) was 5.29 log2 enrichment (interaction score).
“GGCUAGAACUAGUGGAUCCCCCGGCGCCCGGCGGCUCGAGCCCGGGUAAGUGUAAAUAGUCUGCAUGCCGCCGGGCGCCAUGCCUGCAGGUCGACUCUAGAAAACAUG” was tested, and the binding signal (PUM1 PUF domain R4-QRG) was 3.75 log2 enrichment (interaction score), the binding signal (PUM1 PUF domain R6-FYC) was 3.33 log2 enrichment (interaction score) and the binding signal (PUM1 PUF domain R8-LYG) was 0.62 log2 enrichment (interaction score). The binding signal (PUM1 PUF domain R5-GFY) was 3.55 log2 enrichment (interaction score) and the binding signal (PUM1 PUF domain R6-TFR) was 5.59 log2 enrichment (interaction score).
With “GGCUAGAACUAGUGGAUCCCCCGGCGCCCGGCGGCUCGAGCCCGGGUAAGUGCAAAUAGUCUGCAUGCCGCCGGGCGCCAUGCCUGCAGGUCGACUCUAGAAAACAUG” the binding signal (PUM1 PUF domain R6-TFR) was 5.38 log2 enrichment (interaction score).
With “GGCUAGAACUAGUGGAUCCCCCGGCGCCCGGCGGCUCGAGCCCGGGUAAGUGUCAAUAGUCUGCAUGCCGCCGGGCGCCAUGCCUGCAGGUCGACUCUAGAAAACAUG” the binding signal (PUM1 PUF domain R5-RCI) was 2.64 log2 enrichment (interaction score).
With “GGCUAGAACUAGUGGAUCCCCCGGCGCCCGGCGGCUCGAGCCCGGGUAAGUGUAAUUAGUCUGCAUGCCGCCGGGCGCCAUGCCUGCAGGUCGACUCUAGAAAACAUG” the binding signal (PUM1 PUF domain R3-RNP) was 4.2 log2 enrichment (interaction score).
